# Test results from PubChem BioAssay AID1159580 (chemical genetic matrix, 2015).
# Several values for one entry are separate records, joined by “and”; a condition that tells them apart may be missing. Identical values can stand only once. In all, about 5,500 compounds went through this assay and about 2,000 (36%) were called active. Roughly 18% stayed inconclusive and do not appear here. This is one part of the list. A number with no mark means an inactive call. No stated cut-off is given here; in the data, active means normalized growth mostly below about 0.91 (no sharp cut-off); inconclusive means no clear call, values can overlap the other calls; inactive means mostly above about 0.92.
# Assay: chemical genetic growth profiling, strain panel (AID 1159580);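 further: tested at 20 µM; growth read once vehicle control cultures reached saturation at 30 °C; 1 = growth at the plate median or of vehicle wells; lower values mean less growth of the strain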
# Conditions: S. cerevisiae deletion strains, growth OD
compound,measurement,setting,value
NCCCCCC(=O)O,normalized growth,"locus YAL013W, strain DEP1, active compounds read low",0.951
same,normalized growth,"locus YAL021C, strain ccr4, active compounds read low",0.99
same,normalized growth,"locus YAL026C, strain drs2, active compounds read low",1
same,normalized growth,"locus YAL030W, strain snc1, active compounds read low",0.989
same,normalized growth,"locus YAL040C, strain CLN3, active compounds read low",0.979
same,normalized growth,"locus YBL061C, strain skt5, active compounds read low",1
same,normalized growth,"locus YBR009C, strain hhf1, active compounds read low",1
same,normalized growth,"locus YBR021W, strain FUR4, active compounds read low",0.706 (active)
same,normalized growth,"locus YBR023C, strain chs3, active compounds read low",1
same,normalized growth,"locus YBR171W, strain sec66, active compounds read low",0.991
same,normalized growth,"locus YBR229C, strain ROT2, active compounds read low",0.988
same,normalized growth,"locus YBR231C, strain swc5, active compounds read low",1.01
same,normalized growth,"locus YBR279W, strain paf1, active compounds read low",0.996
same,normalized growth,"locus YCL011C, strain gbp2, active compounds read low",0.994
same,normalized growth,"locus YCL016C, strain dcc1, active compounds read low",1.01
same,normalized growth,"locus YCL029C, strain bik1, active compounds read low",0.999
same,normalized growth,"locus YCL061C, strain MRC1 (second series), active compounds read low",0.983
same,normalized growth,"locus YCL069W, strain vba3, active compounds read low",0.995
same,normalized growth,"locus YCR088W, strain abp1, active compounds read low",0.995
same,normalized growth,"locus YDL005C, strain med2, active compounds read low",1.01
same,normalized growth,"locus YDL035C, strain GPR1, active compounds read low",0.963
same,normalized growth,"locus YDL040C, strain nat1, active compounds read low",0.997
same,normalized growth,"locus YDL074C, strain BRE1, active compounds read low",0.964
same,normalized growth,"locus YDL101C, strain DUN1, active compounds read low",1.01
same,normalized growth,"locus YDL134C, strain PPH21, active compounds read low",0.979
same,normalized growth,"locus YDL185W, strain tfp1, active compounds read low",1.01
same,normalized growth,"locus YDL192W, strain arf1, active compounds read low",1.01
same,normalized growth,"locus YDR001C, strain nth1, active compounds read low",1.03
same,normalized growth,"locus YDR069C, strain doa4, active compounds read low",1.01
same,normalized growth,"locus YDR101C, strain arx1, active compounds read low",0.981
same,normalized growth,"locus YDR137W, strain rgp1, active compounds read low",0.972
same,normalized growth,"locus YDR150W, strain NUM1, active compounds read low",0.974
same,normalized growth,"locus YDR159W, strain sac3, active compounds read low",1
same,normalized growth,"locus YDR162C, strain NBP2, active compounds read low",0.985
same,normalized growth,"locus YDR195W, strain ref2",0.976
same,normalized growth,"locus YDR297W, strain sur2, active compounds read low",0.998
same,normalized growth,"locus YDR318W, strain mcm21, active compounds read low",1.01
same,normalized growth,"locus YDR334W, strain swr1, active compounds read low",1.02
same,normalized growth,"locus YDR335W, strain msn5, active compounds read low",1.01
same,normalized growth,"locus YDR363W, strain ESC2, active compounds read low",1.01
same,normalized growth,"locus YDR388W, active compounds read low",0.998
same,normalized growth,"locus YDR392W, strain spt3, active compounds read low",0.965
same,normalized growth,"locus YDR502C, strain sam2, active compounds read low",1
same,normalized growth,"locus YEL003W, strain gim4, active compounds read low",1
same,normalized growth,"locus YEL037C, strain rad23, active compounds read low",0.999
same,normalized growth,"locus YEL061C, strain CIN8 (second series), active compounds read low",1
same,normalized growth,"locus YEL061C, strain CIN8, active compounds read low",0.995
same,normalized growth,"locus YER002W, strain NOP16, active compounds read low",0.992
same,normalized growth,"locus YER015W, strain faa2, active compounds read low",1
same,normalized growth,"locus YER016W, strain bim1, active compounds read low",0.966
same,normalized growth,"locus YER110C, active compounds read low",1.01
same,normalized growth,"locus YER111C, strain swi4, active compounds read low",1.01
same,normalized growth,"locus YER155C, strain BEM2 (second series), active compounds read low",0.976
same,normalized growth,"locus YER155C, strain BEM2, active compounds read low",0.992
same,normalized growth,"locus YER167W, strain BCK2, active compounds read low",0.99
same,normalized growth,"locus YFR010W, strain ubp6, active compounds read low",1.03
same,normalized growth,"locus YGL078C, strain dbp3, active compounds read low",1
same,normalized growth,"locus YGL086W, strain mad1, active compounds read low",1
same,normalized growth,"locus YGL167C, strain pmr1, active compounds read low",1
same,normalized growth,"locus YGL173C, strain kem1, active compounds read low",1
same,normalized growth,"locus YGL227W, strain vid30, active compounds read low",0.998
same,normalized growth,"locus YGL240W, strain doc1, active compounds read low",1.03
same,normalized growth,"locus YGL248W, strain PDE1, active compounds read low",0.987
same,normalized growth,"locus YGL253W, strain hxk2, active compounds read low",1
same,normalized growth,"locus YGR078C, strain PAC10, active compounds read low",0.997
same,normalized growth,"locus YGR135W, strain pre9, active compounds read low",1
same,normalized growth,"locus YGR252W, strain gcn5, active compounds read low",0.907
same,normalized growth,"locus YHR013C, strain ard1, active compounds read low",1
same,normalized growth,"locus YHR027C, strain rpn1, active compounds read low",0.999
same,normalized growth,"locus YHR030C, strain SLT2, active compounds read low",0.999 and 1
same,normalized growth,"locus YHR079C, strain IRE1 (second series), active compounds read low",1.01
same,normalized growth,"locus YHR079C, strain IRE1, active compounds read low",1.04
same,normalized growth,"locus YHR094C, strain hxt1, active compounds read low",1
same,normalized growth,"locus YHR129C, strain ARP1, active compounds read low",0.998
same,normalized growth,"locus YHR142W, strain chs7, active compounds read low",1
same,normalized growth,"locus YHR200W, strain rpn10, active compounds read low",1.01
same,normalized growth,"locus YIL066C, strain RNR3, active compounds read low",0.962
same,normalized growth,"locus YIL073C, strain SPO22, active compounds read low",1.03
same,normalized growth,"locus YIL125W, strain kgd1, active compounds read low",1.01
same,normalized growth,"locus YIR030C, strain dcg1, active compounds read low",1.01
same,normalized growth,"locus YJL092W, strain hpr5, active compounds read low",1.03
same,normalized growth,"locus YJL095W, strain BCK1 (second series), active compounds read low",0.985
same,normalized growth,"locus YJL095W, strain BCK1, active compounds read low",0.995 and 1.03
same,normalized growth,"locus YJL115W, strain asf1, active compounds read low",1.01
same,normalized growth,"locus YJL129C, strain trk1, active compounds read low",1.01
same,normalized growth,"locus YJL134W, strain LCB3, active compounds read low",0.992
same,normalized growth,"locus YJL154C, strain vps35, active compounds read low",0.998
same,normalized growth,"locus YJL164C, strain tpk1, active compounds read low",0.996
same,normalized growth,"locus YJL166W, strain qcr8, active compounds read low",1.02
same,normalized growth,"locus YJL168C, strain set2, active compounds read low",1.01
same,normalized growth,"locus YJL187C, strain SWE1 (second series), active compounds read low",0.992
same,normalized growth,"locus YJR043C, strain POL32, active compounds read low",0.952
same,normalized growth,"locus YJR066W, strain TOR1, active compounds read low",0.993
same,normalized growth,"locus YKL009W, strain mrt4, active compounds read low",1.04
same,normalized growth,"locus YKL068W, active compounds read low",0.994
same,normalized growth,"locus YKL085W, strain MDH1 (second series), active compounds read low",1.01
same,normalized growth,"locus YKL085W, strain MDH1, active compounds read low",1.01
same,normalized growth,"locus YKL160W, strain elf1, active compounds read low",0.996
same,normalized growth,"locus YKR001C, strain vps1, active compounds read low",1.04
same,normalized growth,"locus YKR026C, strain gcn3, active compounds read low",1
same,normalized growth,"locus YKR091W, strain srl3, active compounds read low",0.993
same,normalized growth,"locus YLL001W, strain dnm1, active compounds read low",1
same,normalized growth,"locus YLL026W, active compounds read low",1
same,normalized growth,"locus YLL041C, strain sdh2, active compounds read low",0.999
same,normalized growth,"locus YLR027C, strain aat2, active compounds read low",1
same,normalized growth,"locus YLR039C, strain RIC1, active compounds read low",1.01
same,normalized growth,"locus YLR058C, strain SHM2, active compounds read low",0.992
same,normalized growth,"locus YLR102C, strain apc9, active compounds read low",1
same,normalized growth,"locus YLR113W, strain HOG1, active compounds read low",1.02
same,normalized growth,"locus YLR221C, strain rsa3, active compounds read low",0.987
same,normalized growth,"locus YLR258W, strain gsy2, active compounds read low",0.995
same,normalized growth,"locus YLR262C, strain YPT6 (second series), active compounds read low",0.996
same,normalized growth,"locus YLR262C, strain YPT6, active compounds read low",1.05
same,normalized growth,"locus YLR268W, strain sec22, active compounds read low",0.991
same,normalized growth,"locus YLR320W, strain mms22, active compounds read low",0.992
same,normalized growth,"locus YLR330W, strain CHS5, active compounds read low",0.997
same,normalized growth,"locus YLR342W, strain FKS1 (second series), active compounds read low",0.942
same,normalized growth,"locus YLR342W, strain FKS1, active compounds read low",1.01
same,normalized growth,"locus YLR357W, strain rsc2, active compounds read low",1.02
same,normalized growth,"locus YLR370C, strain arc18, active compounds read low",1.02
same,normalized growth,"locus YLR371W, strain rom2, active compounds read low",1.01
same,normalized growth,"locus YLR384C, strain iki3, active compounds read low",1.01
same,normalized growth,"locus YLR418C, strain cdc73, active compounds read low",0.958
same,normalized growth,"locus YML016C, strain PPZ1, active compounds read low",0.996
same,normalized growth,"locus YML032C, strain rad52, active compounds read low",1.01
same,normalized growth,"locus YML120C, strain ndi1, active compounds read low",1
same,normalized growth,"locus YML124C, strain tub3, active compounds read low",1
same,normalized growth,"locus YMR058W, strain fet3, active compounds read low",1.02
same,normalized growth,"locus YMR078C, strain ctf18, active compounds read low",1.02
same,normalized growth,"locus YMR125W, strain sto1, active compounds read low",0.988
same,normalized growth,"locus YMR129W, active compounds read low",0.998
same,normalized growth,"locus YMR205C, strain PFK2, active compounds read low",1
same,normalized growth,"locus YMR223W, strain ubp8, active compounds read low",1.01
same,normalized growth,"locus YMR231W, strain pep5, active compounds read low",1
same,normalized growth,"locus YMR263W, strain SAP30, active compounds read low",0.99 and 0.985
same,normalized growth,"locus YMR307W, strain GAS1, active compounds read low",0.893
same,normalized growth,"locus YNL067W, strain RPL9B, active compounds read low",0.977
same,normalized growth,"locus YNL071W, strain lat1, active compounds read low",0.991
same,normalized growth,"locus YNL128W, strain TEP1, active compounds read low",1
same,normalized growth,"locus YNL153C, strain GIM3, active compounds read low",0.995 and 0.976
same,normalized growth,"locus YNL175C, strain NOP13, active compounds read low",0.985
same,normalized growth,"locus YNL183C, strain NPR1, active compounds read low",0.978
same,normalized growth,"locus YNL197C, strain WHI3, active compounds read low",1.01
same,normalized growth,"locus YNL209W, strain ssb2, active compounds read low",0.998
same,normalized growth,"locus YNL224C, strain SQS1, active compounds read low",1.02
same,normalized growth,"locus YNL233W, strain BNI4, active compounds read low",0.994
same,normalized growth,"locus YNL248C, strain rpa49, active compounds read low",0.926
same,normalized growth,"locus YNL250W, strain rad50, active compounds read low",1.01
same,normalized growth,"locus YNL271C, strain bni1, active compounds read low",1.02
same,normalized growth,"locus YNL298W, strain CLA4, active compounds read low",1
same,normalized growth,"locus YNL307C, strain MCK1, active compounds read low",0.998
same,normalized growth,"locus YNL322C, strain KRE1 (second series), active compounds read low",1.02
same,normalized growth,"locus YNR049C, strain mso1, active compounds read low",1.02
same,normalized growth,"locus YNR052C, strain pop2, active compounds read low",1.01
same,normalized growth,"locus YOL012C, strain htz1",0.774
same,normalized growth,"locus YOL147C, strain pex11, active compounds read low",1.01
same,normalized growth,"locus YOR001W, strain rrp6, active compounds read low",1.01
same,normalized growth,"locus YOR061W, strain CKA2, active compounds read low",0.994
same,normalized growth,"locus YOR069W, strain VPS5, active compounds read low",0.994
same,normalized growth,"locus YOR070C, strain gyp1, active compounds read low",0.986
same,normalized growth,"locus YOR080W, strain dia2, active compounds read low",1
same,normalized growth,"locus YOR083W, strain WHI5 (second series), active compounds read low",0.991
same,normalized growth,"locus YOR083W, strain WHI5, active compounds read low",1
same,normalized growth,"locus YOR106W, strain vam3, active compounds read low",1.02
same,normalized growth,"locus YOR136W, strain idh2, active compounds read low",1.03
same,normalized growth,"locus YOR144C, strain elg1, active compounds read low",1
same,normalized growth,"locus YOR184W, strain ser1, active compounds read low",1
same,normalized growth,"locus YOR231W, strain MKK1, active compounds read low",1.04
same,normalized growth,"locus YOR265W, strain rbl2, active compounds read low",0.994
same,normalized growth,"locus YOR270C, strain vph1, active compounds read low",1.01
same,normalized growth,"locus YOR290C, strain snf2, active compounds read low",0.992
same,normalized growth,"locus YOR316C, strain cot1, active compounds read low",1
same,normalized growth,"locus YPL051W, strain arl3, active compounds read low",1
same,normalized growth,"locus YPL055C, strain LGE1, active compounds read low",0.959 and 1.01
same,normalized growth,"locus YPL078C, strain atp4, active compounds read low",1.01
same,normalized growth,"locus YPL106C, strain sse1, active compounds read low",1
same,normalized growth,"locus YPL240C, strain hsp82, active compounds read low",1.02
same,normalized growth,"locus YPL256C, strain CLN2, active compounds read low",1.04
same,normalized growth,"locus YPR119W, strain clb2, active compounds read low",1.01
same,normalized growth,"locus YPR141C, strain kar3, active compounds read low",1.02
same,normalized growth,"locus YPR163C, strain tif3, active compounds read low",1
same,normalized growth,"locus YPR167C, strain met16, active compounds read low",1.01
same,normalized growth,"strain wtn01, active compounds read low",0.997
